Only some compounds are listed: those with a hit (about 21% of all), similar ones and a draw of the others.
CHX counter – affects cycloheximide protein synthesis inhibition readout, counter-screen | cell reporter, cycloheximide protein synthesis inhibition counterscreen | max response, % | 12% of 300,000 active; in the data active = max response mostly above about 13%, no sharp cut-off; inactive = mostly below about 14%; note: read at 38.3 µM for the half of the compounds with a filed dose; 0% is about no effect
NS1 function inh – influenza NS1 inhibition. Potency, µM (series often up to 46.1 µM), without a hit: top-dose activity, positive = more growth. 0.4% of 270,000 active. AID 2326; calls by dose curve; note: potency is the fitted concentration of half-maximal effect; actives are rising curves; nearly all actives have a fitted effect of over 50% in size
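OD600 was taken as the measure of yeast growth restored by compound in an NS1-expressing S. cerevisiae strain. Cells had been washed out of glucose medium and diluted 1:100 into galactose -URA medium, pH 6.0.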
Shiga inhibitor – blocks Shiga toxin action in Vero cells. inhibition, % at 38.7 µM. Vero cells, Shiga toxin protein synthesis inhibition reporter. 9.2% of 290,000 active; in the data active = inhibition mostly above about 28%, no sharp cut-off; inactive = mostly below about 43%; note: 0% is about no effect
Pf growth 96h – inhibits malaria parasite growth, 96 h | P. falciparum luciferase reporter growth, 96 h | Potency, µM (top dose mostly 28.7 µM), inactives show top-dose activity change, negative = inhibition, most hits filed as inhibitors | 6.9% of 320,000 active | AID 504834; note: potency is the fitted concentration of half-maximal effect; % is set by controls: 0 for no effect and ±100 for the full control effect
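Two-generation exposure (96 h) targets delayed-death phenotype. Reporter parasites carrying integrated firefly luciferase, in red cells at 2% hematocrit and 0.05% parasitemia final, kept at 37 C, 5% CO2; luminescence loss indicates inhibition.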
Pf growth 48h – inhibits P. falciparum growth in the first generation, 48 h; P. falciparum luciferase growth in erythrocytes, 48 h; 5.9% of 310,000 active; Potency, µM (series often up to 28.7 µM), for inactives: top-dose activity change, negative = inhibition, actives largely listed as inhibitors; note: potency is the fitted concentration of half-maximal effect; % is set by controls: 0 for no effect and ±100 for the full control effect
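Read-out is firefly luciferase luminescence from an integrated reporter in P. falciparum, so falling signal marks reduced parasite growth. Infected erythrocytes were at 2% hematocrit and 0.1% parasitemia (final) in Albumax-supplemented RPMI 1640.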
* = called active by the depositor; i = inactive; ? = inconclusive; · = no result shown. Unless noted, calls come from the whole dose curve; as a rule, active = well fitted inhibition curve with a large enough effect; inconclusive = small, poorly fitted or top-dose-only effect, or another doubt; inactive = no such curve, though single readings can be large or run the other way.

SMILES	CHX counter	NS1 function inh	Shiga inhibitor	Pf growth 96h	Pf growth 48h
Cc1nc2sc(C#N)c(N)c2c2c1CCCC2	-1	-58%	-10	12µM*	25%
CCOC(=O)C1=C(Cn2cnc3ccccc32)NC(=O)NC1c1cc(C)ccc1C (stereo unspecified)	-7	-49%	-16	?	?
COc1ccc(-n2nc(C(=O)NCC(=O)N3CCN(c4cccc(Cl)c4)CC3)c3ccccc3c2=O)c(OC)c1	1	27%	19	9%	?
Cc1ccc(/C=C/C(=O)OC(C)C(=O)Nc2ncc(Cl)cc2Cl)o1 (stereo unspecified)	-2	4%	-5	24%	14%
CCCn1cnc2c1c(=O)n(CCCCC(C)=O)c(=O)n2C	·	-6%	·	56%	12µM*
Cc1ccc(NC(=O)Nc2cccc3ccccc23)cc1	9	3%	-10	7%	37%
COc1ccc(-n2c(/C=C3\C(=O)N(C)c4ccccc43)nc3ccccc3c2=O)cc1	-3	-6%	-10	12µM*	6.6µM*
O=C(NC1CCCCCC1)c1ccccc1-c1ccccc1	-3	-1%	-8	?	-22%
Cc1ccc(-n2c(C)cc(-c3csc(N)n3)c2C)cc1	-3	4%	-4	?	?
CC(=O)N1CCSc2ccc(S(=O)(=O)Nc3cccc(C)c3)cc21	1	-12%	-5	?	-9%
COC(=O)c1ccc(N/N=C/c2cc([N+](=O)[O-])cc(OC)c2O)cc1	-2	7%	15	85%	20%
CSCC(CO)NS(=O)(=O)c1ccc(C)cc1 (stereo unspecified)	-2	-1%	16	32%	-1%
Cc1ccc2cc(C(c3nnnn3C3CCCC3)N(Cc3ccco3)Cc3cccs3)c(=O)[nH]c2c1 (stereo unspecified)	8	26%	-4	?	·
COc1ccc(C(=O)c2nc3ccccc3n2C(C)C)cc1	-3	-3%	-4	35%	-12%
Cc1ccc(C)c(NC(=O)C2CCCN(S(=O)(=O)c3c(C)nn(C)c3C)C2)c1 (stereo unspecified)	7	-4%	-14	2.9µM*	-26%
CCOC(=O)c1c(-c2ccccc2)nc2cc(C)ccn12	54*	-61%	76*	79%	28%
CCOC(=O)c1[nH]c(C)c(C(=O)Nc2ccc(C)cc2C)c1C	-2	11%	-5	1%	3%
COc1ccc(-n2c(SCC(=O)NCCCN3CCCC3=O)nnc2C(C)N2CCCCC2)cc1 (stereo unspecified)	-2	7%	-9	-10%	46%
CCOC(=O)c1cnc2ccc(C)cc2c1Sc1ccc(F)cc1	43*	6%	67*	?	?
Cc1cccc(N2CN(Cc3ccco3)CNC2=S)c1	-3	0%	-8	368%	9%
CCOc1cc(/C=C(\C#N)C(=O)Nc2ccccn2)ccc1O	13*	-23%	44	14%	32%
CCOC(=O)C(C)n1cnc2c(nnn2-c2ccc(C)cc2)c1=O (stereo unspecified)	15	-3%	14	7.4µM*	·
COc1ccc(NC(=O)c2ccc3nc[nH]c3c2)cc1	38*	4%	62*	-5%	3%
c1ccc2c(c1)nc(NCc1ccc3c(c1)OCO3)n2CCN1CCOCC1	-4	1%	-2	21%	-22%
CC1CC(=O)C2=C(C1)Nc1ccccc1N=C2 (stereo unspecified)	-3	-5%	-21	11%	·
SMILES	CHX counter	NS1 function inh	Shiga inhibitor	Pf growth 96h	Pf growth 48h
COc1cccc(/C=N/NC(=O)c2cnccn2)c1OC	17*	4%	50*	141%	10%
O=[N+]([O-])c1ccc(C2=Nc3cc(Cl)ccc3OC2)cc1	12	-6%	62*	-12%	?
Cc1ccnc(NC(=O)c2ccc3c(c2)C(=O)N(CCC(C)C)C3=O)c1	8	-4%	14	?	23%
O=C(CSc1ncnc2ccccc12)Nc1ccc2c(c1)OCCO2	31*	·	63	16%	14%
N#CC(C#N)=Cc1cccnc1	-2	6%	4	6%	-1%
Cc1ccc(C2CC(=O)Oc3c(C(C)C)ccc(C)c32)cc1 (stereo unspecified)	0	·	i	·	·
COC(=O)c1c(NC(=O)CN2CCC3(O)CCCCC3C2c2cc(OC)ccc2OC)sc(C)c1C (stereo unspecified)	-3	24%	11	10µM*	?
O=C(CSc1ccccc1)NCCCc1ccccc1	9	·	11	15µM*	6%
O=C(Nc1ccc(N2CCCC2)cc1)c1ccccc1F	43*	?	43*	-18%	-52%
COc1ccc(Cc2nnc(NC(=O)C(C)C)s2)cc1	-1	-6%	-2	2%	-7%
CCOC(=O)c1sc(NC(=S)NC(=O)c2ccccc2)nc1C	42*	·	165*	24%	245%
CCNc1c(NS(=O)(=O)c2ccc(Cl)s2)c(=O)oc2ccccc12	-7	11%	-14	4%	3%
CCN1C(=O)C(CC(=O)Nc2ccc(OC)cc2)N(CCc2ccccc2)C1=S (stereo unspecified)	-2	·	17	?	?
Cc1nn(-c2ccccn2)c2c1-c1nc(N)ncc1CC2	36*	-3%	49*	·	36%
CCOc1ccc(N(CC(=O)NCc2cccnc2)S(=O)(=O)c2ccc(F)cc2)cc1	-2	8%	-2	31%	-15%
CCCCn1c(CN2CCN(C(=O)c3ccco3)CC2)nc2c1c(=O)n(C)c(=O)n2C	-2	-40%	-4	13µM*	?
Cc1ccc(-n2c(SCC(=O)Nc3cccc(S(=O)(=O)NC4=NCCCCC4)c3)nc3ccccc3c2=O)cc1	-2	28%	-13	3.7µM*	?
Cn1c(=O)c(C(=S)NC(=O)C2CC2)c(N)n(Cc2ccccc2)c1=O	-3	16%	-11	31%	9.3µM*
O=C(c1ccc2c(Cl)c3c(nc2c1)CCCC3)N1CCC(N2CCCCC2)CC1	-4	-3%	-15	?	-2%
COc1cccc(/C=C/C(=O)N2CCN(c3n[nH]c(=O)[nH]c3=O)CC2)c1OC	-6	·	-16	-6%	16%
CCSc1nnc(NC(=O)NC(CC)(C(F)(F)F)C(F)(F)F)s1	-4	-17%	18	?	12µM*
O=C(Nc1ccc(Br)cc1)Nc1cnccn1	22*	-36%	53*	15%	18%
O=C(COC(=O)c1cc(S(=O)(=O)N2CCCCC2)ccc1N1CCOCC1)NC1CCS(=O)(=O)C1 (stereo unspecified)	1	·	-8	-10%	?
Cc1ccc2nc(NC(=O)c3ccc(NS(=O)(=O)c4cccs4)cc3)sc2c1	29*	-13%	15	0.47µM*	?
COC(=O)C1=C(C)Nc2nnnn2C1c1ccc(Cl)cc1Cl (stereo unspecified)	-2	-45%	1	?	4.7µM*
N/C(=N\OC(=O)c1csnn1)c1ccc(C(F)(F)F)cc1	40*	0%	72*	66%	88%

Source: PubChem BioAssay (National Center for Advancing Translational Sciences (NCATS))
